# Bioassay records deposited in PubChem by several laboratories.
# Compounds with a hit are over-represented: about 2% of the library has one in this group of screens.
# Fh CTSL1 inh: blocks F. hepatica cathepsin L1 in PFM18AAP counter-screen; 300,000 compounds, 0.49% hits; inhibition, % at 5.96 µM; recombinant F. hepatica cathepsin L1, Z-Leu-Arg-MCA fluorescence;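 active means inhibition above the mean of all tested compounds plus 3 SD, set per screening campaign, cut at about 17% in these data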;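 further: 0% = plate median of test compound wells and 100% = 1 µM Z-Phe-Ala-diazomethylketone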
# NALP1 yeast inh: NALP1 inhibition; S. cerevisiae NALP1/ASC/caspase-1 growth, X-gal OD620, 72 h; inhibition, % at 10 µM; 280,000 compounds, 0.61% hits; AID 2071; in the data active means inhibition mostly above about 24%, no sharp cut-off; inactive means mostly below about 32%
# sPLA2-III inh: Inhibits HGIII-sPLA2 liposome hydrolysis, primary screen | 370,000 compounds, 0.56% hits | QFRET BODIPY PC-A2 liposome hydrolysis, fluorescence | AID 743126 | inhibition, % at 12.2 µM;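 active means inhibition above mean plus 3 SD of compounds lying within the high and low control bounds, cut at about 19% in these data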;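 further: 0% = median of test compound wells and 100% = no enzyme DMSO wells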
# APOBEC3A inh: inhibitors of human APOBEC3A DNA deaminase; P31941; recombinant A3A, FAM/TAMRA ssDNA deamination fluorescence; inhibition, % at 20 µM; 330,000 compounds, 0.41% hits;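 active means at least 40% inhibition at 20 µM here, with at most 30% in a related deaminase screen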;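 further: plate controls were A3A with DMSO for no effect and wells lacking A3A enzyme for full effect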
# Target sequence (P31941 whole entry, looked up): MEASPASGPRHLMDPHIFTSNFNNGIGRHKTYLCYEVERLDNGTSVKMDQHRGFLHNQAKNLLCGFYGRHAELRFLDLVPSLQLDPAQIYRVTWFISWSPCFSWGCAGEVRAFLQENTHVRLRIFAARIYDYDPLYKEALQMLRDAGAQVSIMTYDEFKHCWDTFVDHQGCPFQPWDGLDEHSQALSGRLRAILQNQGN
# A3G deaminase: APOBEC3G (human) deaminase inhibition; Q9HC16; recombinant A3G, ssDNA deamination FAM/TAMRA fluorescence; inhibition, % at 20 µM; 330,000 compounds, 0.28% hits; AID 493012;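 active means inhibition of at least 40% at 20 µM, with no more than 30% in the related APOBEC3A deaminase screen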;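 further: plate controls were DMSO wells with A3G for no effect and wells lacking A3G enzyme for full effect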
# APOBEC3G confirm: APOBEC3G (human) deaminase inhibition, confirmed. shares compounds with A3G deaminase. recombinant A3G ssDNA deaminase, UDG/FAM-TAMRA fluorescence. inhibition, % at 20 µM. 890 compounds, 72% hits. AID 493152;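 active means inhibition reaching a set limit in any replicate at 20 µM, the limit being 80% of the first screen's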
# UDG A3G counter: E. coli UDG inhibition in APOBEC3G counter-screen. shares compounds with A3G deaminase. 710 tested, under 10 active. inhibition, % at 20 µM. UDG counterscreen, FAM/TAMRA oligo fluorescence;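 active means compounds giving 40% or more inhibition at 20 µM in any one of the three replicates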;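 further: plate controls were DMSO wells with UDG and oligo for no effect and DMSO wells lacking both for full effect; inhibitors lower the FAM signal released by uracil excision and alkaline cleavage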
# Target sequence (P12295 whole entry, looked up): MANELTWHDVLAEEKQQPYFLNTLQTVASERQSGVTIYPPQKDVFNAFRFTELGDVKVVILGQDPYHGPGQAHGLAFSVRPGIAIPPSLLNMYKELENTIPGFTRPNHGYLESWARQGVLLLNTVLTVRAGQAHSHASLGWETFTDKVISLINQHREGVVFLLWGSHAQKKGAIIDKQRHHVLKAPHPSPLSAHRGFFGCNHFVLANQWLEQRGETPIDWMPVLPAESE
# The depositor's hits bear a star; x = no result shown.
SMILES,Fh CTSL1 inh,NALP1 yeast inh,sPLA2-III inh,APOBEC3A inh,A3G deaminase,APOBEC3G confirm,UDG A3G counter
CC(C)(C)OC(=O)N1CC=C2C(C#N)=C(N)C(C#N)(C#N)[C@H](c3cccnc3)[C@H]2C1,7.6,-12.5,-3.6,-2.7,-8.2,x,x
O=C(O)c1cccc(-n2sc3ccccc3c2=O)c1,x,x,8.4,-0.6,82.6*,90.8*,-1.6
COC(=O)c1ccc(NC(=O)CSc2ccccc2)cc1,0.3,19.1,-14.7,1.8,4.1,x,x
S=c1cnc2ccccc2[nH]1,-2.7,-4.0,-1.9,-4.6,62.0*,84.1*,3.0
O=C(NCCc1ccccc1)c1ccc2c(c1)OCCO2,-3.5,8.6,-1.0,0.0,-7.6,x,x
O=C(CCCOc1ccccc1)N1CCN(S(=O)(=O)c2ccc(Cl)cc2)CC1,-4.3,x,2.3,0.2,7.8,x,x
O=c1c2ccccc2cnn1Cc1n[nH]c(=S)n1-c1ccc(Cl)cc1,-6.5,8.3,8.8,-2.2,41.7*,77.5*,-2.8
CC(=O)Nc1cc(-c2ccc(CO)cc2)cn2c(-c3cccc(C(F)(F)F)c3)cnc12,x,x,-7.0,x,x,x,x
S=c1[nH]nc(-c2ccco2)n1/N=C/c1ccccc1Cl,2.2,-1.5,18.4,-5.0,44.7*,37.3*,3.2
Cc1ccccc1/C=N/n1c(-c2ccccn2)n[nH]c1=S,-1.1,-1.7,4.0,-5.1,71.9*,97.6*,0.7
CC(=O)Oc1ccc(N2C(=O)C3C(C2=O)C2(C)C=CC3(C)O2)cc1 (centres undefined),-2.2,-10.5,x,0.4,46.7*,48.7*,x
Cc1nn(C(=O)N2CCOCC2)c(C)c1C,1.1,-28.9,2.1,2.8,61.9*,2.6,x
Nc1ccccc1SSc1ccccc1N,1.8,1.6,-2.5,1.0,81.8*,63.2*,1.2
Cc1nc2c(=O)[nH]c(=S)n(C)c2nc1C,1.5,17.5,20.6*,-1.7,52.3*,19.6,-34.9
CC(C)[C@H](NC(=O)[C@@H]1CCCN1)C(=O)N1CCC2CCN(S(=O)(=O)c3ccccc3)CC21 (some centres undefined),x,x,-1.0,x,x,x,x
C(=N/N1CCN(c2ccccc2)CC1)/c1ccncc1,2.1,3.2,7.3,-3.3,42.8*,-6.6,-3.8
COCCNC(=O)C(c1ccc(OC)cc1)N(CCOC)C(=O)CCC(=O)Nc1nccs1 (centres undefined),-1.2,20.0,0.6,7.1,-13.7,x,x
Cc1ccccc1CN1CCCCC(NC(=O)c2ccc(F)cc2)C1=O (centres undefined),x,x,3.3,x,x,x,x
O=C(c1ccc2c(=O)n(C3CCCC3)c(=S)[nH]c2c1)N1CCN(C2CCCCC2)CC1,0.5,3.7,-3.0,-0.5,-1.0,x,x
CCOC(=O)c1c(CC(C)C)csc1NC(=O)COC(=O)c1cnc(C)cn1,x,x,0.0,x,x,x,x
N#CCC[C@H]1CC[C@]2(CCCN(C(=O)c3ccno3)C2)O1,x,x,15.7,x,x,x,x
O=c1c2ccccc2cnn1Cc1cccc(Br)c1,2.2,6.5,0.4,2.9,-0.7,x,x
Cc1ccccc1-n1sc2cc(F)ccc2c1=O,-1.3,20.3,2.7,12.6,75.2*,81.1*,-3.0
COc1cccc(OC)c1OCCNCCO,-3.0,15.8,-0.6,-3.3,-3.9,x,x
CCCCCCn1c(SCC(=O)OC)nc2c1c(=O)[nH]c(=O)n2C,3.6,19.1,-3.9,0.4,44.9*,68.1*,-4.0
SMILES,Fh CTSL1 inh,NALP1 yeast inh,sPLA2-III inh,APOBEC3A inh,A3G deaminase,APOBEC3G confirm,UDG A3G counter
FC(F)(F)c1ccc2nc(CNc3nc(N4CCOCC4)nc4c3ncn4-c3ccsc3)[nH]c2c1,x,x,-9.0,x,x,x,x
O=C(Nc1ccc(Br)cc1)O[C@@H]1CC[C@@]23CCCN2C(=O)CCC[C@H]3C1,x,x,-7.4,x,x,x,x
CCS(=O)(=O)c1ccc2oc(Nc3ccc(C(C)C)cc3)nc2c1,1.5,-7.4,-2.5,0.7,67.9*,77.8*,1.6
COc1cccc(C(=O)NCC(=O)N/N=C/c2c(C)[nH]c3ccccc23)c1,-1.7,16.1,-6.2,5.0,44.0*,0.1,x
S=c1[nH]nc(-c2ccco2)n1/N=C/c1ccc(Cl)cc1,-0.5,22.1,14.9,x,x,x,x
C[C@H]1c2cccc(O)c2C(O)=C2C(=O)C3(O)C(O)=C(C(N)=O)C(=O)[C@@H](N(C)C)[C@@H]3[C@@H](O)[C@@H]21 (some centres undefined),0.6,x,14.7,3.4,-5.4,x,x
CN(C)S(=O)(=O)c1cccc(-n2sc3ccccc3c2=O)c1,1.9,-16.7,7.2,-3.2,85.3*,93.4*,-1.9
S=c1[nH]nc(COc2ccccc2)n1/N=C/c1cccnc1,-4.8,24.9,10.2,-1.0,55.7*,77.3*,-2.8
C[C@@H]1[C@H](O)[C@@H](C)/C=C/C=C/C=C/C=C/C=C/C=C/C=C/[C@H](OC2O[C@H](C)[C@@H](O)[C@H](N)[C@@H]2O)C[C@@H]2O[C@](O)(C[C@@H](O)C[C@@H](O)[C@H](O)CC[C@@H](O)C[C@@H](O)CC(=O)O[C@H]1C)C[C@H](O)[C@H]2C(=O)O (some centres undefined),x,x,-67.6,x,x,x,x
CCOc1ccc(NC(=O)CN2CCCN(c3ccc(OC)cc3)CC2)cc1,x,x,8.7,x,x,x,x
CCc1ccc(-n2c(C)n[nH]c2=S)cc1,-2.3,0.5,17.9,-5.6,56.4*,61.3*,2.1
COc1ccc(Cl)cc1C(=O)OCC(=O)N(C)CC(=O)Nc1ccc(F)cc1,0.4,x,-10.1,-0.2,-10.7,x,x
COC(=O)[C@]12C[C@H](CC(=O)NCCCCc3ccccc3)C(=O)N(Cc3cccc4ccccc34)C1=C[C@H](COCc1ccccc1)O[C@@H]2C,x,x,-19.4,x,x,x,x
O=C1C2C(C(=O)N1/N=C/c1cc([N+](=O)[O-])ccc1O)C1C=CC2C12CC2 (centres undefined),0.9,14.6,5.0,-6.6,-1.1,x,x
Oc1ccc2ccccc2c1C=Nn1c(-c2n[nH]c3c2CCC3)n[nH]c1=S,x,x,11.8,x,x,x,x
S=c1[nH]nc(-c2ccccn2)n1/N=C/c1ccccc1,-0.2,-13.1,17.6,-3.5,46.2*,77.5*,-1.2
Cc1ccccc1NC(=S)c1ccc2ccccc2n1,-0.4,15.5,6.7,-3.0,42.0*,39.9*,1.2
Oc1ccc(/C=N/n2c(COc3ccccc3)n[nH]c2=S)cc1O,-1.9,-13.1,3.5,-8.4,43.0*,77.3*,-2.2
C=CCn1c(-c2cccc(OC)c2)n[nH]c1=S,-1.9,-3.9,8.3,0.1,50.7*,13.3,x
Cc1cc(-c2n[nH]c(=S)n2-c2ccc(F)cc2)nn1C,-7.3,-11.0,-0.1,3.2,62.6*,59.9*,-3.7
CCCCc1ccc(-c2noc(CCC(=O)NCC)n2)cc1,x,x,-5.2,x,x,x,x
N#CCc1ccnc2ccccc12,x,x,-13.5,x,x,x,x
COc1cccc(NC(=O)Nc2nc3ncccn3c2-c2ccc(F)c(F)c2)c1,x,x,9.4,x,x,x,x
